UCHL1 inh = inhibitors of human UCHL1 deubiquitinase; P09936; purified UCHL1, Ub-rhodamine cleavage fluorescence; inhibition, % at 20 µM; 47,000 tested, 0.2% active
OTUD3 inh = human OTUD3 deubiquitinase inhibition; 47,000 tested, 0.7% active; AID 1645858; Q5T2D3; purified OTUD3, Ub-rhodamine fluorescence, 2 h; inhibition, % at 25 µM
USP7 inh = blocks human USP7 ubiquitin-rhodamine cleavage. purified USP7, Ub-rhodamine cleavage fluorescence. 47,000 tested, 0.3% active. inhibition, % at 20 µM. Q93009
Each line names hits and unclear results; the compound was inactive in the other large screens. Sampled rows, rich in hits. Any-hit rate of the full collection: about 1.1%. Rule as the data show it: active = inhibition above about 30%; inactive = the rest.

CN(C)CCCN(C(=O)c1cccc(Br)c1)c1nc2ccc(F)cc2s1	none
O=C(CCc1nc(CS(=O)(=O)c2ccc(Cl)cc2)no1)N1CCOCC1	none
O=S(=O)(c1ccc(-c2ccco2)cc1)C1CCN(Cc2cccnc2)CC1	none
O=C(Nc1ccccc1Sc1ncc(-c2ccc(Cl)cc2)cn1)c1ccco1	none
COc1ccc(NC(=O)C2[C@@H]3C(=O)N(c4ccc5c(c4)OCO5)C(=O)[C@@H]3[C@H]3c4ccccc4C=CN23)cc1 (some centres not stated)	none
C[C@H](NC(=O)Cc1ccccc1F)c1nc2cc(-c3ccccc3F)ncn2n1	OTUD3 inh 36
CC(C(=O)NCc1ccc(F)cc1)n1cccc1C(=O)c1ccccc1 (configuration not stated)	OTUD3 inh 74
CSc1nc(SCC(=O)Nc2ccc(C)cc2)c2c3c(sc2n1)COC(C)(C)C3	none
Cc1ccc(C)c(NC(=O)CCc2nc(CSc3nc4ccccc4o3)no2)c1	OTUD3 inh 39
COc1cc([N+](=O)[O-])ccc1NC(=O)COC(=O)Cc1c[nH]c2ccccc12	none
CN(C)c1ncc(CN2CCc3nc(-c4cccnc4)[nH]c(=O)c3C2)cn1	none
Cc1nc(-c2ccc(C(=O)Nc3cccc(F)c3)cc2)cs1	none
Cc1cc(O)c2c(c1)C(=O)c1cc(O)cc(O)c1C2=O	none
COc1ccc(-c2nc(C#N)c(NCc3ccccc3OC)o2)cc1	none
Cn1c(SCC(=O)c2ccc(C#N)cc2)nnc1-c1cc2ccccc2o1	none
COc1cc2c(cc1OC)-c1cc(NCc3cc(OC)c(OC)c(OC)c3)nc(=O)n1CC2	OTUD3 inh 41
COc1ccc2c(C)c(CCC(=O)N3CC[C@@]4(O)CCCC[C@H]4C3)c(=O)oc2c1C	none
COc1ccc2c(CCN=C(NC(C)=O)Nc3nc(C)cc(C)n3)c[nH]c2c1	USP7 inh 34
COc1cc(NC(=O)Cn2c(=O)n(-c3ccc(CC(=O)NC4CCCC4)cc3)c(=O)c3ccccc32)cc(OC)c1	OTUD3 inh 43
Cc1ccccc1-c1nnc2sc(COc3ccc(Cl)cc3)nn12	OTUD3 inh 37
CCCCCC1OC(=O)c2c(C)cccc2Oc2ccc(O)c(C=O)c2/C=C/C1O (configuration not stated)	UCHL1 inh 41, OTUD3 inh 45
COc1ccc(OC)c(CNCCCN2CCOCC2)c1	none
Oc1cc(O)cc(/C=C/c2ccc(O)c(O)c2)c1	OTUD3 inh 47
O=C(Nc1ccccc1-c1nc2ccccc2[nH]1)c1ccc(Br)cc1	none
COc1ccc(-c2cc3nc([C@H](C)NC(=O)Cc4ccccc4C)nn3cn2)cc1	OTUD3 inh 47, USP7 inh 32
COc1ccc(OC)c(NC(=O)c2cc3c(OC)cccc3[nH]2)c1	none
CN1CCCN(C(=O)c2cc(-c3cnc(Nc4ccccc4)nc3)cn2C)CC1	none
CCOc1ccc(NC(=O)Cn2c(=O)n(CCCCCC(=O)NCc3ccc(F)cc3)c(=O)c3sccc32)cc1	OTUD3 inh 32
Cc1cccc(C(=O)Nc2c(C)nn(Cc3cccc4ccccc34)c2C)c1	none
CC[C@H](C)C[C@H]1CC[C@](O)([C@](C)(O)C(=O)N[C@@H]2C(=O)N3NCCC[C@@H]3C(=O)N(O)[C@@H](C)C(=O)NCC(=O)N3NCCC[C@H]3C(=O)N(O)[C@H](C)C(=O)O[C@H]2C(C)C)O[C@@H]1C	OTUD3 inh 73
CCCCCCCc1cc(O)cc(OC(=O)c2c(CCCCCCC)cc(O)cc2O[C@H]2O[C@H](C(O)CO)[C@@H](O)[C@@H]2O)c1 (some centres not stated)	none
COc1ccc(Br)cc1CNC(=O)C1CCCN(c2nnc(N3CCCC3=O)s2)C1 (configuration not stated)	none
Cn1c(=O)c2nc(-c3ccc(Cl)cc3)nnc2n(C)c1=O	UCHL1 inh 32
Cc1noc(-c2cccc(=O)n2CC(=O)Nc2ccc(C)c(F)c2)n1	none
C[C@@H](NC(=O)C1CCCCC1)c1nc2cc(-c3ccccc3F)ncn2n1	none
O=C(c1cc(Cl)ccc1Cl)N1CCN(c2ccc3nnc(-c4ccco4)n3n2)CC1	none
Cc1cc(C)c(NC(=O)Cn2c(=O)n(CCC(=O)NCc3ccc4c(c3)OCO4)c(=O)c3sccc32)c(C)c1	OTUD3 inh 34, USP7 inh 30
O=C(N[C@H]1CO[C@H]2[C@@H]1OC[C@@H]2Nc1nccc(C2CCCC2)n1)c1ccc2c(c1)OCO2	none
O=C(Nc1c(C(=O)Nc2ccc3c(c2)OCO3)oc2ccccc12)c1cc2ccccc2o1	none
Cc1cn2c(=O)cc(COc3cccc(NC(=O)c4ccccc4)c3)nc2s1	none
Cc1nn2c(S(=O)(=O)N3CCCCCC3)c(C)nc2s1	none
CCn1nc(C)c(CNC(=O)c2[nH]c3ccc(C)cc3c2NC(=O)c2cccc(C)c2)c1C	OTUD3 inh 71
O=C(NCc1ccco1)c1ccc(Cn2c(SCc3ccccc3)nc3ccncc32)cc1	OTUD3 inh 75, USP7 inh 59
CCCCCC1OC(=O)c2c(C)cccc2Oc2ccc(O)c(CO)c2/C=C/C1O (configuration not stated)	none
CCc1nc(SCC(=O)Nc2cc(Cl)ccc2C)c2oc3ccccc3c2n1	none
CC(c1ccccc1)N1CC(O)=C(c2nc3ccccc3s2)C1=N (configuration not stated)	USP7 inh 30
COc1ccc2c(c1)c1nc(C)sc1n2CCN1CCOCC1	none
Cc1ccc(-c2nc(NC(=O)COc3cc(C)cc(C)c3)no2)cc1	none
COc1ccc(C)cc1NC(=O)CN1C(=O)C2CCCC2=Nc2ccccc21 (configuration not stated)	OTUD3 inh 35
CC(OC(=O)c1cccc(N(C)C)c1)C(=O)Nc1ncc(Cl)cc1Cl (configuration not stated)	UCHL1 inh 75
N=C1C(c2nc3ccccc3s2)=C(O)CN1Cc1ccc(F)cc1	none
COc1ccc([N+](=O)[O-])cc1NC(=O)COC(=O)c1ccc2[nH]c3c(c2c1)CCCC3	OTUD3 inh 62
COc1ccccc1-c1nnc2sc(COc3ccc(F)cc3)nn12	none
CN(C)S(=O)(=O)c1cccc(CC(C(=O)Nc2ccc3c(c2)OCO3)C(=O)c2ccccc2)c1 (configuration not stated)	none
CC(C(=O)NCc1ccccn1)n1cccc1C(=O)c1ccccc1 (configuration not stated)	none
O=C1CC(c2nc(-c3ccc(N4CCCCC4)cc3)no2)CN1C1CCCC1 (configuration not stated)	none
C=C1CCC2[C@](C)(CCC[C@]2(C)C(=O)OC)[C@H]1CCc1ccoc1CNC(CCSC)C(=O)O (some centres not stated)	none
CC(OC(=O)c1cccc(N(C)C)c1)C(=O)Nc1sccc1C(N)=O (configuration not stated)	none
COc1ccccc1NS(=O)(=O)c1cc([N+](=O)[O-])ccc1NCC1COc2ccccc2O1 (configuration not stated)	none
COc1ccccc1-c1nc2ccccc2n1C1CCN(CC(N)=O)CC1	none
CCc1ccc(NC(=O)C(C)Nc2ccccc2NCCc2ccccc2)cc1 (configuration not stated)	none
COc1cc(NC(=O)c2ccc3c(c2)OCO3)ccc1-c1cc2ccccc2oc1=O	OTUD3 inh 55
O=C(/C=C/c1ccc(O)c(O)c1)O[C@@H]1C[C@](O)(C(=O)O)C[C@@H](O)[C@H]1O	none
O=C(NCc1ccccc1)[C@@H]1Cc2c([nH]c3ccccc23)C2c3ccccc3C(=O)N21 (some centres not stated)	none
